Compound activity deposited in PubChem BioAssay by National Center for Advancing Translational Sciences (NCATS).
BCR signal inh: chronic active BCR signaling inhibition; ABC-DLBCL IkBa-CBG/CBR reporter, luminescence ratio, 4 h; Potency, µM (top dose mostly 46.1 µM), for inactives: top-dose activity change, negative = inhibition, usual class: inhibitors; hit rate 0.05% among 340,000; active = well fitted inhibition curve with a large enough effect in the signal ratio, with a control signal flat, not every such curve was filed as active; inconclusive = small, poorly fitted or top-dose-only effect, or effect the other way, or a change in a side signal; the % refers to the signal ratio;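 note: plate controls were basal doxycycline-induced cells for no effect and cells given 10 µM MG132 for full effect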
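Doxycycline induced both beetle luciferases in TMD8 lymphoma cells; IKK-driven degradation limits the IkappaBalpha-fused green signal, while red luminescence normalises for cell number and nonspecific effects. Compounds tested up to 46 uM, 4 hrs.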
Mito fusion yeast: mitochondrial division inhibition or fusion activation; hit rate 0.23% among 320,000; AID 485298; Potency, µM (series often up to 46.1 µM), for inactives: top-dose growth rescue (activation), actives largely listed as activators; S. cerevisiae fusion-defective mutant growth rescue, CellTiterGlo 48 h; note: % of control where 0% means no effect; nearly all actives have a fitted effect of over 45% in size
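Read-out: ATP-based luminescence (CellTiterGlo, 10 min ambient) reporting growth of fusion-defective ts yeast after 48 hours at 37C on glycerol/ethanol YPEG medium in the presence of compound.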
uPA surface inh: blocks generation of uPA at the cell surface | hit rate 0.31% among 330,000 | cell surface uPA generation assay, qHTS | AID 540303 | Potency, µM (series often up to 38.3 µM), for inactives: at the highest dose activity change, negative = inhibition, usual class: inhibitors; active = well fitted inhibition curve with a large enough effect; inconclusive = small, poorly fitted or top-dose-only effect; inactive = no such curve, though single readings can be large or run the other way; tested in mouse RAW 264.7 cells; note: % is set by controls: 0 for no effect and ±100 for the full control effect; nearly all actives have a fitted effect of over 55% in size
VP16 counter: Gal4-VP16 reporter inhibition counter-screen; hit rate 3.5% among 310,000; Potency, µM (doses to about 53.6 µM), for inactives: top-dose activity, negative = inhibition, actives largely listed as inhibitors; Drosophila S2 Gal4-VP16 UAS-luciferase, luminescence, 20 h;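 note: Gal4-VP16 expression switched on by copper sulfate through the metallothionein promoter; % is set by controls: 0 for no effect and ±100 for the full control effect; nearly all actives have a fitted effect of over 50% in size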
Integrin act MD: integrin-mediated muscular dystrophy alleviation activation | alpha7betagal myoblasts, beta-gal FDG fluorescence, 48 h | Potency, µM (series often up to 38.3 µM), for the others: at the top dose activation, most hits filed as activators | AID 624291 | hit rate 0.064% among 350,000;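 note: 100% = response of the positive control SU9516; nearly all actives have a fitted effect of over 60% in size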
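alpha7betagal+/- myoblasts (passage 13, 250/well) treated 48 h at 37C with compounds at 1:260 dilution of DMSO stock. Lysed, then beta-galactosidase activity read as FDG fluorescence (ex 480/em 540) after 30 min, with pre-read for autofluorescence.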
RORgamma inh: inhibitors of mouse ROR gamma transcriptional activity | P51450 | Drosophila S2 Gal4-RORgamma UAS-luciferase reporter, 20 h | Potency, µM (series often up to 53.6 µM), without a hit: top-dose activity change, negative = inhibition, most hits filed as inhibitors | hit rate 5.4% among 310,000; note: % is set by controls: 0 for no effect and ±100 for the full control effect; nearly all actives have a fitted effect of over 60% in size
Target sequence (P51450 whole entry, looked up, the tested form may be a part): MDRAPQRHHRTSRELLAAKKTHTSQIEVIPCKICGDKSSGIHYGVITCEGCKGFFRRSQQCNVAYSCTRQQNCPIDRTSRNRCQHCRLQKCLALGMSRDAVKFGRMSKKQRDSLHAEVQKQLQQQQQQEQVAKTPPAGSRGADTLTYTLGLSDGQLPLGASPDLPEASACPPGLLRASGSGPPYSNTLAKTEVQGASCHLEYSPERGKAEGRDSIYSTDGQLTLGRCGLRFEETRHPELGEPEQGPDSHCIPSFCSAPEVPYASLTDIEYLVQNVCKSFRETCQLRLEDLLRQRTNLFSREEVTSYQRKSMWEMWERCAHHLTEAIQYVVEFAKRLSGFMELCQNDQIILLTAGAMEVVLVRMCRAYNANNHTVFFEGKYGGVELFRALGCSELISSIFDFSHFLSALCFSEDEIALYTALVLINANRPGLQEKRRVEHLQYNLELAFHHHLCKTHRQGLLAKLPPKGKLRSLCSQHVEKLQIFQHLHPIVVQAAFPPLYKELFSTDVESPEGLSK
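In this cell-based reporter format, copper sulfate (700 uM final) drives Gal4–ROR gamma fusion expression from a metallothionein promoter in Drosophila Schneider cells; compounds preincubated 1 hr, reporter read after 20 hr at ambient temperature.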
An asterisk follows results filed as active; ? = inconclusive; . = no result shown; [ ] = remark or other dose. An excerpt weighted towards active compounds, which were near 5.5% of everything screened. Unless noted, calls come from the whole dose curve; as a rule, active = well fitted curve in the direction sought with a large enough effect; inconclusive = small, poorly fitted or top-dose-only effect, or another doubt; inactive = no such curve, though single readings can be large; an effect the other way counts as inactive or inconclusive. Potency is the fitted concentration of half-maximal effect.

SMILES	BCR signal inh	Mito fusion yeast	uPA surface inh	VP16 counter	Integrin act MD	RORgamma inh
C=CCNC(=S)N/N=C(\C)c1cccc(OC)c1	?	-7%	?	0.89µM*	-20%	0.79µM*
Cc1ccc(OCCCN2CCOCC2)cc1	7%	-13%	-1%	2%	18%	10%
CCC(=O)NC(c1ccco1)c1cc(Br)c2cccnc2c1O (centres undefined)	?	28%	.	.	.	.
CCOc1ccc(CCNC(=O)C2CCC(CNS(=O)(=O)c3ccc(Cl)cc3)CC2)cc1OCC (centres undefined)	-1%	.	.	.	.	.
CCCSc1nc(=S)n(Cc2ccccc2)c(C)c1C(C)=O	?	5%	-12%	?	-2%	14µM*
Cc1cc(CC(=O)O)c(C)n1-c1ccc(Cl)cc1	.	.	.	1%	.	15%
CCC1Cc2cc(O)ccc2C2=C1c1ccc(O)cc1CC2CC (centres undefined)	.	.	.	13µM*	.	?
COc1ccc(CNc2nc(-c3ccc(N(C)C)cc3)nc3ccccc23)c(OC)c1	.	.	.	5µM*	.	5µM*
CC(C)NC(=O)Cn1cc(C(=O)C2CC2)c2ccccc21	10%	3%	-12%	5%	-20%	5%
O=C(/C=C/c1ccccc1)NC(=S)NNC(=O)c1cccnc1	?	-3%	1%	?	-12%	10µM*
COC(=O)C1=C[C@@H](C(=O)OC)[C@@H]2C3=C(C(=O)[C@]2(C)NC(=O)c2ccccc2)[C@H](C)[C@@H]2C(=O)NC(=O)[C@@H]2[C@@H]3C1	.	.	.	2%	.	-12%
CN(CC(=O)Nc1cccc(F)c1)C(=O)c1ccc2c(c1)CC(c1ccccc1)OC2=O (centres undefined)	?	-4%	4µM*	.	-6%	.
CC1CCN(c2ccc(-c3cccc(NC(=O)C(F)(F)F)c3)nn2)CC1	?	?	-5%	2.8µM*	7%	?
S=C(NCCN(C1CCCCC1)C1CCCC1)Nc1cccc(Cl)c1	?	-70%	15%	?	-17%	18µM*
CCC(=O)N1CCCc2cc(S(=O)(=O)CCC(=O)Nc3ccccc3C)ccc21	0%	-2%	-1%	2%	-18%	-2%
CC1(C(=O)N/N=C/c2ccccc2)CC1(Cl)Cl (centres undefined)	1%	-3%	3%	3%	5%	20%[1.91 µM]
CCOC(=O)c1ncc2[nH]c3cccc(OC(C)C)c3c2c1C	.	.	.	?	.	18µM*
COc1cccc(/C=N\NC(C)=O)c1OC/C=C/c1ccccc1	?	10%	1%	11µM*	-13%	8.9µM*
S=C(NCc1ccccn1)Nc1ccc(Br)cc1Cl	-1%	8%	5%	?	-13%	7.1µM*
CCNC(=S)N1CCN(c2ccccc2OCC)CC1	-9%	-2%	-6%	-7%	10%	-7%
O=C(NC(=S)Nc1ccc(CN2CCOCC2)cc1)c1ccc(-c2cccc(Cl)c2)o1	9%	15%	-19%	14µM*	-43%	3.2µM*
O=C(NC(=S)Nc1ccc(S(=O)(=O)N2CCCC2)cc1)C1CC1	?	5%	16%	-1%	23%	10µM*
O=C(N/N=C/c1cccs1)c1ccc2nc[nH]c2c1	?	-5%	-7%	-4%	7%	13%
Cc1ccccc1NC(=S)NCc1ccc(F)cc1	2%	-17%	-3%	6.3µM*	3%	7.1µM*
N#Cc1ccc(C(=O)NC2CCCc3ccccc32)cc1 (centres undefined)	-11%	3%	0%	14%	13%	17%
SMILES	BCR signal inh	Mito fusion yeast	uPA surface inh	VP16 counter	Integrin act MD	RORgamma inh
CCOc1ccc(N2C(=O)CC(SCCN)C2=O)cc1 (centres undefined)	-1%	-17%	-7%	?	12%	?
COC(=O)/C(=C1/Oc2ccc(C(C)(C)C)cc2S1)C(F)(F)F	4%	-2%	17%	-15%	?	14%
CCn1c(CCNC(=O)c2ccc(C)cc2)n[nH]c1=S	4%	0%	-2%	25%	23%	6%
CCCCC/C=C\C/C=C\C/C=C\CCCCC(N)=O	.	.	.	1%	.	-10%
COc1ccccc1Cn1c(C(C)C)nc2ccccc21	0%	0%	9%	-15%	7%	7.9µM*
CCOc1ccc(CCN2CN(C3CCCCC3)CNC2=S)cc1OCC	-4%	-7%	0%	8.9µM*	-18%	2.8µM*
CN(C(=O)CS(=O)(=O)c1cn(CC(=O)N2CCCC2)c2ccccc12)c1ccccc1	.	.	0%	.	-7%	.
COc1ccc(N(CC2CO2)S(=O)(=O)c2ccccc2)cc1 (centres undefined)	-6%	-9%	-10%	-14%	-49%	0%
N#Cc1ccc2c(c1)C[C@]1(CCCCN3C(=O)c4ccccc4C3=O)OC3=C(C(=O)OC4(CCCCC4)C3)C2O1	20%[9.22 µM]	0%[9.22 µM]	.	-12%[10 µM]	.	-18%[10 µM]
O=C(c1ccc2c(=O)n(-c3ccccc3)c(=S)[nH]c2c1)N1CCCCC1	8%	-1%	-6%	3.2µM*	-53%	8.9µM*
CC(C)(C)c1cc(Br)ccc1OCC(=O)Nc1ncn[nH]1	?	-4%	2%	18µM*	-3%	3.5µM*
CCCCCCCCn1cnc2c(N)c(C)c(C)cc21	6%	-7%	.	?	-20%[7.66 µM]	10µM*
CCCCn1c(C)cc2c(c1=O)C1O[C@](c3ccc(OC)cc3)(Cc3cc(OC)c(OC)cc31)O2	25%[9.22 µM]	-2%[9.22 µM]	.	-28%[10 µM]	.	10%[10 µM]
Cc1ccc2sc(NNC(=O)c3cc(-c4cccs4)nc4ccccc34)nc2c1C	-8%	-1%	.	18µM*	.	4.5µM*
O=C(O)c1ccc(C=NNC(=O)c2cccc3ccccc23)cc1	.	.	2%	.	3%	.
CN(C)c1ccc(C(=S)NCc2ccco2)cc1	?	-5%	4%	7.9µM*	8%	4µM*
COc1ccc(-n2c(=O)c(-c3ccc(F)cc3)nc3cnc(OC)nc32)cc1	.	.	.	7%	.	-11%
Cc1cn(C2CC3OCC(NC(=O)C(NC(=O)OC(C)(C)C)C(C)OCc4ccccc4)C3O2)c(=O)[nH]c1=O (centres undefined)	.	.	.	4%	.	6%
Cc1noc(C)c1-c1nccc(NCc2ccccc2)n1	.	.	.	5%	.	-5%
COCCCN=Cc1c(C)[nH]n(-c2ccc(Br)c(C)c2)c1=O	-6%	2%	-5%	6.3µM*	6%	7.1µM*
O=C(NC(=S)N1CCN(c2ccc([N+](=O)[O-])cc2)CC1)c1ccccc1	?	-8%	0%	0.56µM*	5%	0.28µM*
